# A selection: hits, their analogues and other compounds. The true share with any hit is near 4.5%.
# TIM10 inh: growth inhibitors of TIM10 yeast strain; S. cerevisiae TIM10 strain growth, BacTiter-Glo luminescence, 24 h; inhibition, % at 10 µM; actives 1.4% (n = 330,000); AID 463195;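 active = inhibition of 40% or more at the single tested concentration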;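 note: wild-type TIM10 isogenic control strain grown at permissive 25 °C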
# tim23-1 inh: growth inhibitors of tim23-1 mutant yeast; S. cerevisiae tim23-1 growth, BacTiter-Glo luminescence, 24 h; actives 1.3% (n = 330,000); AID 463212; inhibition, % at 20 µM;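 active = growth inhibition of the mutant yeast at or above 50%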;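 note: temperature-sensitive mutant grown at 25 °C; plate controls were DMSO-treated mutant yeast for no effect and medium wells lacking yeast for full effect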
# tim10-1 inh: growth inhibitors of tim10-1 mutant yeast; S. cerevisiae tim10-1 ts strain growth, BacTiter-Glo, 24 h; inhibition, % at 20 µM; actives 2.2% (n = 330,000); AID 463190;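 active = inhibition of at least 40%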;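 note: mutant grown at 25 °C; 0% = DMSO wells with yeast and 100% = wells holding no yeast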
# NALP3 yeast inh: inhibitors of NALP3 inflammasome in yeast. Yeast reconstituted NLRP3/ASC/caspase-1, beta-gal luminescence, 24 h. inhibition, % at 10 µM. actives 0.39% (n = 330,000). AID 2825;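 active = inhibition of 50% or more; inactive = inhibition below 50%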;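 note: plate controls were induced DMSO wells for no effect and uninduced yeast grown without galactose for full effect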
# SKKanGAS inh: blocks kanamycin growth of S. pyogenes SKKanGAS strain. inhibition, % at 7.5 µM. BacTiter-Glo, 6 h. actives 1.3% (n = 300,000). AID 1662;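 active = mean replicate score, as percent of positive control median, at least 50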;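 note: strain carries kanamycin resistance gene driven by streptokinase promoter and grows in 40 µg/ml kanamycin; loss of luminescence reflects streptokinase promoter inhibition or plain growth inhibition; 0% = median of DMSO wells and 100% = positive control at its reference dose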
# PfHsp90 set2: reduces growth (ATP signal) of yeast expressing P. falciparum Hsp90 | S. cerevisiae expressing PfHsp90, BacTiter-Glo ATP, 48 h; yeast lacking PDR1 and PDR3 efflux regulators | inhibition, % at 9.4 µM | actives 0.32% (n = 310,000);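 active = every replicate shows inhibition above about 80%, whatever the replicate mean, limit read from the data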;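 note: 0% = DMSO neutral controls and 100% = 20 µM radicicol positive controls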
# tim10 confirm: confirmation of TIM10 yeast growth inhibitors. shares compounds with TIM10 inh. S. cerevisiae tim10 strain growth, BacTiter-Glo luminescence, 24 h. inhibition, % at 10 µM. actives 63% (n = 4,600). AID 463215;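 active = inhibition of yeast growth at or above a set limit in either of two replicates at 10 µM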;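 note: this counterscreen used the strain with wild-type TIM10; 0% = yeast with DMSO and 100% = medium wells lacking yeast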
# tim23-1 confirm: tim23-1 yeast growth inhibition, confirmed; shares compounds with tim23-1 inh; S. cerevisiae tim23-1 growth, BacTiter-Glo luminescence, 24 h; inhibition, % at 20 µM; actives 83% (n = 4,400);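 active = inhibition above about 39% in either of two replicate wells at 20 µM, limit read from the data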;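 note: temperature-sensitive tim23-1 mutant grown at 25 °C; 0% = DMSO wells with yeast and 100% = medium wells without yeast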
# The depositor's hits bear a star; . = not tested or not shown.
SMILES,TIM10 inh,tim23-1 inh,tim10-1 inh,NALP3 yeast inh,SKKanGAS inh,PfHsp90 set2,tim10 confirm,tim23-1 confirm
CC1CCCC(NC(=O)CCNC(=O)c2ccc([N+](=O)[O-])cc2)C1C (configuration not stated),10,23,13,8,2,31,.,.
COc1cc(/C=C2\CCC/C(=C\c3ccc(O)c(OC)c3)C2=O)ccc1O,41*,82*,38,7,65*,-32,39*,52*
S=C(NCc1cccs1)Nc1ccccc1Cl,18,25,27,9,9,-23,.,.
COc1cccc(NC(=O)CCNC(=O)C2CCN(S(=O)(=O)c3ccc(F)cc3)CC2)c1,0,5,12,20,-6,39,.,.
CCOC(=O)Nc1ccc2nc(N3CCCCCC3)sc2c1,40*,50*,36,40,-6,0,40*,-29
CCN(CC(=O)NCCC1=CCCCC1)S(=O)(=O)c1ccccc1,2,27,15,13,12,-2,.,.
COc1ccccc1C(=O)Nc1ccc(C(=O)N2CCCCC2)cc1,7,7,27,19,-10,6,.,.
COc1ccc(S(=O)(=O)Nc2cc3c4c(oc3c3ccccc23)CCCC4=O)cc1,13,13,17,-5,31,-1,.,.
O=c1c(-c2ccc3c(c2)OCCO3)coc2cc(O)cc(O)c12,41*,56*,35,20,4,18,36*,49*
CNC(=S)NNC(=O)Cc1ccc(OC)cc1,-11,-23,-11,9,8,-2,.,.
COC(=O)/C(=C(/F)Sc1cc(C)c(O)c(C)c1)C(F)(F)F,42*,54*,32,18,3,-29,30,52*
Cc1cccc(OCCSc2nc(N)cc(N)n2)c1,4,1,-5,-2,20,-22,.,.
COc1ccc(S(=O)(=O)N(C)c2ccc(C(=O)Nc3cccnc3)cc2)cc1OC,6,13,-1,8,5,23,.,.
CC[C@H]1C/C=C\Cc2ccccc2[C@@H](C(=O)C[C@@H](O)CC(C)=O)OC1=O,18,22,15,-4,.,-3,.,.
CCNC(=S)NNc1nnc(-c2ccccc2)c(-c2ccccc2)n1,-5,6,8,17,1,-14,.,.
CC(=O)N1c2ccc(N=Cc3cc(Br)cc(Br)c3O)cc2CC1C (configuration not stated),73*,84*,35,12,6,.,28,87*
CN1CCc2c(OCC(=O)N3N=C(c4cccs4)CC3c3ccc(F)cc3)cccc2C1=O (configuration not stated),40,43,30,2,-13,-15,-26,.
CC(=O)SC(C[N+](=O)[O-])c1cn(C(C)=O)c2ccccc12 (configuration not stated),80*,89*,27,9,3,124*,86*,-76
COC(=O)C1=C(CS(=O)(=O)c2ccc(Cl)cc2)NC(=O)NC1c1ccc(O)cc1 (configuration not stated),1,-5,-14,-9,0,7,.,.
Cc1ccc(C(=O)COC(=O)c2cn3ccccc3n2)cc1,48*,57*,20,27,-7,0,42*,69*
Cc1cc(C(C)(C)C)ccc1OCCCCN1CCCC1,20,-4,-6,24,-1,-14,.,.
CN(C(=O)COC(=O)c1cc2ccccc2cc1O)c1ccccc1,40*,62*,25,27,.,23,47*,48*
COc1ccc(C=C2c3ccccc3C(=O)c3ccccc32)c(OC)c1,27,15,17,9,-5,6,.,.
CC1=NN(C(N)=S)C(=O)C1N=Nc1c(Br)cc(Br)cc1Br (configuration not stated),45*,60*,35,36,66*,-85,60*,63*
CNC(=S)N/N=C/c1cn(Cc2ccc(F)cc2)c2ccccc12,40*,51*,19,16,13,-45,49*,39*
SMILES,TIM10 inh,tim23-1 inh,tim10-1 inh,NALP3 yeast inh,SKKanGAS inh,PfHsp90 set2,tim10 confirm,tim23-1 confirm
CN1CCN(c2nc(Nc3cccc(C(F)(F)F)c3)nc(N3CCOCC3)n2)CC1,7,5,11,19,-1,2,.,.
CCc1ccc(NC(=O)Cn2cnc3sc(C)c(S(=O)(=O)N4CCOCC4)c3c2=O)cc1,2,3,-19,3,12,-18,.,.
COc1cccc(/C=N/n2c(N)nc3ccccc32)c1OC,44*,60*,10,10,53*,-12,45*,38
O=c1oc(-c2cccs2)nc2c1cnn2-c1ccccc1,47*,51*,38,-11,-4,-19,34*,47*
COc1cccc(C(=O)NC(=S)N2c3ccccc3CC2C)c1OC (configuration not stated),37,51*,22,23,-3,6,.,54*
N/C(=N\OC(=O)c1ccc(Cl)c(Cl)c1)c1ccccn1,20,15,20,25,-7,-18,.,.
Cc1ccc(/C=N/NC(=O)c2ccc3c(c2)OCCO3)s1,44*,59*,-18,35,17,1,32,65*
COc1cc(OC)cc(C(=O)OCC(=O)Nc2nnc(-c3ccccc3)o2)c1,.,.,.,.,.,-62,.,.
O=C(Nc1ccc2nn(-c3ccccc3)nc2c1)c1cccs1,53*,54*,30,6,-7,-11,54*,65*
N#Cc1ccccc1Cn1cc(/C=C/[N+](=O)[O-])c2ccccc21,67*,69*,32,4,2,10,-1,82*
O=C(NCC1CC1(Cl)Cl)Nc1ccc(Cl)c(Cl)c1 (configuration not stated),48*,80*,38,34,39,-5,45*,71*
CC(C)CN1C(=O)c2ccc(NC(=O)c3cccs3)cc2C1=O,46*,53*,-6,36,0,2,50*,54*
N#C/C(=C\c1ccccc1)C(=O)N1CCN(c2ccccc2F)CC1,47*,66*,26,10,10,12,44*,48*
O=C(Nc1ccc(OC(F)(F)F)cc1)N1CCN(c2ccnc3cc(Cl)ccc23)CC1,46*,74*,35,8,65*,-22,28,67*
Cc1ccc(C(=O)Nc2cccc(Oc3ccccc3)c2)o1,50*,58*,20,22,-2,10,56*,77*
CCC(Oc1ccccc1OC)C(=O)Nc1ccc2c(c1)OCO2 (configuration not stated),-4,13,12,9,4,14,.,.
CCOc1ccc(-c2nc(CSCC(=O)NC3CC3)c(C)o2)cc1,-2,21,15,14,-5,5,.,.
Cc1cc(N(C)C)nc(Nc2ccccc2)n1,11,-3,-13,8,.,17,.,.
O=C(Nc1ccc2oc(-c3ccccc3F)nc2c1)c1ccccc1F,55*,61*,7,47,5,13,60*,79*
